The whole screen tested about 5,500 compounds, of which about 2,000 (36%) were called active. Another 18% or so got no clear call; they are omitted. Cut-off read from the data, not from the text of the source: active = normalized growth mostly below about 0.91 (no sharp cut-off); inconclusive = no clear call, values can overlap the other calls; inactive = mostly above about 0.92. Some of the results follow.
Assay: chemical genetic growth profiling, strain panel (AID 1159580);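 note: tested at 20 µM; growth read once vehicle control cultures reached saturation at 30 °C; 1 = growth at the plate median or of vehicle wells; lower values mean less growth of the strain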
Details: growth OD

Measured: normalized growth

CCCC(=O)Nc1ncnc2c1ncn2C1O[C@@H]2COP(=O)(O)O[C@H]2[C@H]1OC(=O)CCC (stereo not given in full)
inactive: S. cerevisiae deletion strains, locus YJR066W, strain TOR1, active compounds read low 0.97 | S. cerevisiae deletion strains, locus YKL009W, strain mrt4, active compounds read low 1.01 | S. cerevisiae deletion strains, locus YKL068W, active compounds read low 1.03 | S. cerevisiae deletion strains, locus YKL085W, strain MDH1 (second series), active compounds read low 1.01 | S. cerevisiae deletion strains, locus YKL085W, strain MDH1, active compounds read low 1.01 | S. cerevisiae deletion strains, locus YKL160W, strain elf1, active compounds read low 0.999 | S. cerevisiae deletion strains, locus YKL190W, strain CNB1, active compounds read low 1.01 | S. cerevisiae deletion strains, locus YKR001C, strain vps1, active compounds read low 1.04 | S. cerevisiae deletion strains, locus YKR026C, strain gcn3, active compounds read low 0.979 | S. cerevisiae deletion strains, locus YKR091W, strain srl3, active compounds read low 0.989 | S. cerevisiae deletion strains, locus YLL001W, strain dnm1, active compounds read low 0.967 | S. cerevisiae deletion strains, locus YLL026W, active compounds read low 0.985 | S. cerevisiae deletion strains, locus YLL041C, strain sdh2, active compounds read low 0.98 | S. cerevisiae deletion strains, locus YLR027C, strain aat2, active compounds read low 0.999 | S. cerevisiae deletion strains, locus YLR039C, strain RIC1, active compounds read low 1.02 | S. cerevisiae deletion strains, locus YLR058C, strain SHM2, active compounds read low 1.01 | S. cerevisiae deletion strains, locus YLR102C, strain apc9, active compounds read low 1.01 | S. cerevisiae deletion strains, locus YLR113W, strain HOG1, active compounds read low 1.01 | S. cerevisiae deletion strains, locus YLR221C, strain rsa3, active compounds read low 0.945 | S. cerevisiae deletion strains, locus YLR258W, strain gsy2, active compounds read low 0.965 | S. cerevisiae deletion strains, locus YLR262C, strain YPT6 (second series), active compounds read low 0.984 | S. cerevisiae deletion strains, locus YLR262C, strain YPT6, active compounds read low 1.04 | S. cerevisiae deletion strains, locus YLR268W, strain sec22, active compounds read low 1.03 | S. cerevisiae deletion strains, locus YLR320W, strain mms22, active compounds read low 0.949 | S. cerevisiae deletion strains, locus YLR330W, strain CHS5, active compounds read low 1.01 | S. cerevisiae deletion strains, locus YLR342W, strain FKS1 (second series), active compounds read low 1 | S. cerevisiae deletion strains, locus YLR342W, strain FKS1, active compounds read low 0.992 | S. cerevisiae deletion strains, locus YLR357W, strain rsc2, active compounds read low 1 | S. cerevisiae deletion strains, locus YLR370C, strain arc18, active compounds read low 0.952 | S. cerevisiae deletion strains, locus YLR371W, strain rom2, active compounds read low 1.02 | S. cerevisiae deletion strains, locus YLR384C, strain iki3, active compounds read low 0.976 | S. cerevisiae deletion strains, locus YLR418C, strain cdc73, active compounds read low 1.04 | S. cerevisiae deletion strains, locus YML016C, strain PPZ1, active compounds read low 1.01 | S. cerevisiae deletion strains, locus YML032C, strain rad52, active compounds read low 1.03 | S. cerevisiae deletion strains, locus YML120C, strain ndi1, active compounds read low 0.962 | S. cerevisiae deletion strains, locus YML124C, strain tub3, active compounds read low 1.01 | S. cerevisiae deletion strains, locus YMR058W, strain fet3, active compounds read low 0.986 | S. cerevisiae deletion strains, locus YMR078C, strain ctf18, active compounds read low 1.03 | S. cerevisiae deletion strains, locus YMR125W, strain sto1, active compounds read low 0.971 | S. cerevisiae deletion strains, locus YMR129W, active compounds read low 0.991 | S. cerevisiae deletion strains, locus YMR205C, strain PFK2, active compounds read low 0.98 | S. cerevisiae deletion strains, locus YMR223W, strain ubp8, active compounds read low 1.03 | S. cerevisiae deletion strains, locus YMR231W, strain pep5, active compounds read low 0.988 | S. cerevisiae deletion strains, locus YMR263W, strain SAP30, active compounds read low 1 | S. cerevisiae deletion strains, locus YMR307W, strain GAS1, active compounds read low 0.995 | S. cerevisiae deletion strains, locus YNL067W, strain RPL9B, active compounds read low 1 | S. cerevisiae deletion strains, locus YNL071W, strain lat1, active compounds read low 0.987 | S. cerevisiae deletion strains, locus YNL128W, strain TEP1, active compounds read low 1.02 | S. cerevisiae deletion strains, locus YNL153C, strain GIM3, active compounds read low 1 | S. cerevisiae deletion strains, locus YNL183C, strain NPR1, active compounds read low 0.969 | S. cerevisiae deletion strains, locus YNL209W, strain ssb2, active compounds read low 0.982 | S. cerevisiae deletion strains, locus YNL233W, strain BNI4, active compounds read low 0.999 | S. cerevisiae deletion strains, locus YNL248C, strain rpa49, active compounds read low 1.02 | S. cerevisiae deletion strains, locus YNL250W, strain rad50, active compounds read low 1.03 | S. cerevisiae deletion strains, locus YNL271C, strain bni1, active compounds read low 1.02 | S. cerevisiae deletion strains, locus YNL298W, strain CLA4, active compounds read low 1.02 | S. cerevisiae deletion strains, locus YNL307C, strain MCK1, active compounds read low 1.03 | S. cerevisiae deletion strains, locus YNL322C, strain KRE1 (second series), active compounds read low 0.975 | S. cerevisiae deletion strains, locus YNR049C, strain mso1, active compounds read low 0.981 | S. cerevisiae deletion strains, locus YNR052C, strain pop2, active compounds read low 1.02 | S. cerevisiae deletion strains, locus YOL006C, strain TOP1, active compounds read low 1.03 | S. cerevisiae deletion strains, locus YOL012C, strain htz1 0.919 | S. cerevisiae deletion strains, locus YOL147C, strain pex11, active compounds read low 1.02 | S. cerevisiae deletion strains, locus YOR001W, strain rrp6, active compounds read low 1.02 | S. cerevisiae deletion strains, locus YOR061W, strain CKA2, active compounds read low 1.02 | S. cerevisiae deletion strains, locus YOR069W, strain VPS5, active compounds read low 1 | S. cerevisiae deletion strains, locus YOR070C, strain gyp1, active compounds read low 0.988 | S. cerevisiae deletion strains, locus YOR080W, strain dia2, active compounds read low 0.983 | S. cerevisiae deletion strains, locus YOR083W, strain WHI5, active compounds read low 0.986 | S. cerevisiae deletion strains, locus YOR106W, strain vam3, active compounds read low 0.982 | S. cerevisiae deletion strains, locus YOR136W, strain idh2, active compounds read low 1.02 | S. cerevisiae deletion strains, locus YOR144C, strain elg1, active compounds read low 1.02 | S. cerevisiae deletion strains, locus YOR184W, strain ser1, active compounds read low 1.02 | S. cerevisiae deletion strains, locus YOR231W, strain MKK1, active compounds read low 1.03 | S. cerevisiae deletion strains, locus YOR265W, strain rbl2, active compounds read low 0.978 | S. cerevisiae deletion strains, locus YOR270C, strain vph1, active compounds read low 0.983 | S. cerevisiae deletion strains, locus YOR290C, strain snf2, active compounds read low 0.961 | S. cerevisiae deletion strains, locus YOR316C, strain cot1, active compounds read low 1.02 | S. cerevisiae deletion strains, locus YPL051W, strain arl3, active compounds read low 0.997 | S. cerevisiae deletion strains, locus YPL078C, strain atp4, active compounds read low 0.99 | S. cerevisiae deletion strains, locus YPL106C, strain sse1, active compounds read low 0.941 | S. cerevisiae deletion strains, locus YPL240C, strain hsp82, active compounds read low 0.994 | S. cerevisiae deletion strains, locus YPL241C, strain CIN2, active compounds read low 1.01 | S. cerevisiae deletion strains, locus YPL256C, strain CLN2, active compounds read low 1.06 | S. cerevisiae deletion strains, locus YPR119W, strain clb2, active compounds read low 1.02 | S. cerevisiae deletion strains, locus YPR141C, strain kar3, active compounds read low 1.01 | S. cerevisiae deletion strains, locus YPR163C, strain tif3, active compounds read low 1.03 | S. cerevisiae deletion strains, locus YPR167C, strain met16, active compounds read low 1.01 | S. cerevisiae deletion strains, strain wtn01, active compounds read low 1.02 | S. cerevisiae strains, strain wild type, active compounds read low 1.01

Source: PubChem BioAssay AID1159580 (chemical genetic matrix, 2015)
